According to PubChem BioAssay (NCI):
The panel holds about 79,000 compounds, 15% with a hit somewhere; the sample as a whole holds those more often. Active and inactive are the calls of the source. Rule as the data show it: active = growth inhibition above about 70%; inactive = the rest.

Legend:
[1] = NCI Yeast Anticancer Drug Screen. Data for the rad52 strain (AID 147);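 also: 0% = growth of vehicle-treated control cultures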; settings: S. cerevisiae rad52 mutant growth inhibition, hits give high values
Procedure, shortened: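 Yeast strain carrying a DNA damage repair alteration was exposed to test compounds. Growth inhibition was measured relative to vehicle-treated controls.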

[2] = NCI Yeast Anticancer Drug Screen. Data for the wt1 strain (AID 149);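 also: 0% = growth of vehicle-treated wt1 cultures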; settings: S. cerevisiae wt1 strain (SPY 50644) growth inhibition, hits give high values
Procedure, shortened: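 Readout: yeast growth inhibition, normalised to vehicle controls, in the wt1 strain exposed to test compounds.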

[3] = NCI Yeast Anticancer Drug Screen. Data for the rad50EPP+ strain (AID 151);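 also: 0% = growth of vehicle-treated control cultures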; settings: S. cerevisiae rad50 mutant strain, hits give high values
Procedure, shortened: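 Yeast strain carrying rad50 alteration (rad50EPP+) exposed to compounds; growth inhibition measured relative to vehicle-treated controls.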

[4] = NCI Yeast Anticancer Drug Screen. Data for the mgt1 strain (AID 153); settings: S. cerevisiae mgt1 mutant growth inhibition, hits give high values
Procedure, shortened: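 Yeast mgt1 strain (DNA repair/cell-cycle alteration panel) exposed to compounds; growth inhibition measured relative to vehicle-treated controls.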

[5] = NCI Yeast Anticancer Drug Screen. Data for the rad50 strain (AID 155);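 also: 0% = growth of vehicle-only cultures of the same strain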; settings: S. cerevisiae rad50 strain growth inhibition, hits give high values
Procedure, shortened: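 Compounds were tested on a yeast strain with an engineered DNA damage repair alteration; the reported value is growth inhibition normalised to vehicle treatment.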

[6] = NCI Yeast Anticancer Drug Screen. Data for the mec2-1 strain (AID 157); settings: S. cerevisiae mec2-1 strain, hits give high values
Procedure, shortened: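 mec2-1 yeast strain, carrying an alteration in DNA damage repair or cell cycle control, was exposed to compounds; growth inhibition was measured relative to vehicle-treated controls.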

[7] = NCI Yeast Anticancer Drug Screen. Data for the rad14 strain (AID 159);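 also: 0% = growth of vehicle-treated control cultures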; settings: S. cerevisiae rad14 strain growth inhibition, hits give high values
Procedure, shortened: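 Compound-treated yeast with a defined DNA-repair lesion; growth inhibition normalised to vehicle-treated cultures.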

[8] = NCI Yeast Anticancer Drug Screen. Data for the sgs1 mgt1 strain (AID 161);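 also: 0% = growth of cultures given vehicle only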; settings: S. cerevisiae sgs1 mgt1 strain, hits give high values
Procedure, shortened: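 Compounds are added to genetically altered yeast, and growth is compared with cultures given vehicle alone to give percent inhibition.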

[9] = NCI Yeast Anticancer Drug Screen. Data for the CLN2oe strain (AID 163);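 also: 0% = growth of vehicle-only control cultures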; settings: S. cerevisiae CLN2oe strain, hits give high values
Procedure, shortened: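 Yeast cells carrying a defined cell-cycle control alteration were exposed to test compounds. Growth inhibition was scored against vehicle-treated control cultures.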

[10] = NCI Yeast Anticancer Drug Screen. Data for the cln2 rad14 strain (AID 165);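 also: 0% = growth equal to vehicle treated cultures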; settings: S. cerevisiae cln2 rad14 strain, hits give high values
Procedure, shortened: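 Yeast carrying cln2 and rad14 alterations (cell cycle control and DNA damage repair) were exposed to compounds. Growth inhibition was measured against vehicle-treated controls.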

[11] = NCI Yeast Anticancer Drug Screen. Data for the bub3 strain (AID 167); settings: S. cerevisiae bub3 mutant strain, hits give high values
Procedure, shortened: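 Growth of a checkpoint-deficient yeast mutant is measured after compound exposure. Values represent inhibition relative to vehicle.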

[12] = NCI Yeast Anticancer Drug Screen. Data for the wt2 strain (AID 169);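 also: 0% = growth of vehicle-treated yeast cultures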; settings: S. cerevisiae wt2 strain growth inhibition, hits give high values
Procedure, shortened: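 Yeast cells were exposed to test compounds, and growth inhibition was measured relative to vehicle-treated controls.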

[13] = NCI Yeast Anticancer Drug Screen. Data for the mlh1 strain (AID 171);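 also: 0% = growth of vehicle-treated control cultures of the same strain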; settings: S. cerevisiae mlh1 strain growth inhibition, hits give high values
Procedure, shortened: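 Yeast carrying a defined genetic alteration in DNA damage repair or cell cycle control were exposed to test compounds. Growth inhibition was measured relative to vehicle-treated controls.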

[14] = NCI Yeast Anticancer Drug Screen. Data for the sgs1 strain (AID 173);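 also: 0% = growth of vehicle-only control cultures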; settings: S. cerevisiae sgs1 mutant, hits give high values
Procedure, shortened: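 Yeast mutant strains carrying defined defects in DNA damage repair or cell cycle control were exposed to test compounds. Growth inhibition was scored against vehicle-treated controls.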

[15] = NCI Yeast Anticancer Drug Screen. Data for the mlh1 rad18 strain (AID 175); settings: S. cerevisiae mlh1 rad18 strain growth inhibition, hits give high values
Procedure, shortened: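 Growth inhibition of the yeast strain was measured after compound exposure and expressed relative to vehicle-treated controls. The strain carries defined defects in DNA damage repair.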

[16] = NCI Yeast Anticancer Drug Screen. Data for the rad18 strain (AID 177); settings: S. cerevisiae rad18 mutant growth inhibition, hits give high values
Procedure, shortened: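 Yeast carrying a defined DNA damage repair alteration were exposed to compounds. Growth inhibition was expressed relative to vehicle-treated controls.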

[17] = at 5.0 µM (retest, dose inferred, filed as 0.5)
[18] = at 50.0 µM (retest, dose inferred, filed as 5.0)

Measured: growth inhibition

COC(=O)CSSCc1ccc([N+](=O)[O-])cc1
inactive: [1]; at 1.2 µM 3% | [1]; at 3.7 µM 19% | [1]; at 11.0 µM 40% | [2]; at 1.2 µM -1% | [2]; at 3.7 µM -2% | [2]; at 11.0 µM 3% | [2]; at 33.0 µM 24% | [3]; at 1.2 µM -2% | [3]; at 3.7 µM 13% | [4]; at 1.2 µM -1% | [4]; at 3.7 µM 1% | [4]; at 11.0 µM 16% | [4]; at 33.0 µM 44% | [5]; at 1.2 µM 4% | [5]; at 3.7 µM 20% | [5]; [17] 15% | [5]; at 11.0 µM 47% | [6]; at 1.2 µM -2% | [6]; at 3.7 µM 2% | [6]; [17] -8% | [6]; at 11.0 µM 14% | [6]; at 33.0 µM 37% | [7]; at 1.2 µM 0% | [7]; at 3.7 µM 8% | [7]; at 11.0 µM 20% | [7]; at 33.0 µM 48% | [8]; [17] 38% | [9]; at 1.2 µM -1% | [9]; at 3.7 µM -6% | [9]; at 11.0 µM 7% | [9]; at 33.0 µM 43% | [10]; [17] -10% | [11]; at 1.2 µM 1% | [11]; at 3.7 µM 5% | [11]; [17] 43% | [11]; at 11.0 µM 24% | [12]; at 1.2 µM 1% | [12]; at 3.7 µM -3% | [12]; at 11.0 µM 22% | [12]; at 33.0 µM 34% | [13]; at 1.2 µM -4% | [13]; at 3.7 µM 9% | [13]; at 11.0 µM 31% | [13]; at 33.0 µM 67% | [14]; at 1.2 µM -20% | [14]; at 3.7 µM -24% | [14]; at 11.0 µM 33% | [15]; [17] 69% | [16]; at 1.2 µM -2% | [16]; at 3.7 µM 19% | [16]; at 11.0 µM 48%
active: [1]; at 33.0 µM 75% | [1]; at 100.0 µM 98% | [2]; at 100.0 µM 83% | [3]; at 11.0 µM 70% | [3]; at 33.0 µM 93% | [3]; at 100.0 µM 98% | [4]; at 100.0 µM 98% | [5]; at 33.0 µM 85% | [5]; [18] 97% | [5]; at 50.0 µM 97.3% | [5]; at 100.0 µM 97% | [6]; [18] 96% | [6]; at 50.0 µM 96% | [6]; at 100.0 µM 97% | [7]; at 100.0 µM 98% | [8]; [18] 97% | [8]; at 50.0 µM 94.7% | [9]; at 100.0 µM 95% | [10]; [18] 89% | [10]; at 50.0 µM 93.6% | [11]; at 33.0 µM 71% | [11]; [18] 98% | [11]; at 50.0 µM 96% | [11]; at 100.0 µM 97% | [12]; at 100.0 µM 98% | [13]; at 100.0 µM 99% | [14]; at 33.0 µM 87% | [14]; at 100.0 µM 99% | [15]; [18] 98% | [15]; at 50.0 µM 94.4% | [16]; at 33.0 µM 83% | [16]; at 100.0 µM 97%

CC(C)[N+]([O-])(CCCNc1c2ccccc2nc2cccc([N+](=O)[O-])c12)C(C)C
active: [1]; at 3.7 µM 83% | [1]; at 11.0 µM 94% | [1]; at 33.0 µM 96% | [1]; at 100.0 µM 98% | [2]; at 33.0 µM 78% | [2]; at 100.0 µM 94% | [3]; at 33.0 µM 91% | [3]; at 100.0 µM 97% | [4]; at 33.0 µM 90% | [4]; at 100.0 µM 98% | [5]; [17] 70% | [5]; at 11.0 µM 86% | [5]; at 33.0 µM 93% | [5]; [18] 97% | [5]; at 50.0 µM 87.6% | [5]; at 100.0 µM 96% | [6]; at 11.0 µM 96% | [6]; at 33.0 µM 98% | [6]; [18] 99% | [6]; at 50.0 µM 87% | [6]; at 100.0 µM 99% | [7]; at 3.7 µM 93% | [7]; at 11.0 µM 98% | [7]; at 33.0 µM 99% | [7]; at 100.0 µM 99% | [8]; [17] 89% | [8]; [18] 98% | [8]; at 50.0 µM 93.6% | [9]; at 33.0 µM 88% | [9]; at 100.0 µM 95% | [10]; [17] 96% | [10]; [18] 99% | [10]; at 50.0 µM 96% | [11]; at 33.0 µM 90% | [11]; [18] 97% | [11]; at 100.0 µM 98% | [12]; at 33.0 µM 89% | [12]; at 100.0 µM 96% | [13]; at 33.0 µM 91% | [13]; at 100.0 µM 98% | [14]; at 3.7 µM 84% | [14]; at 11.0 µM 93% | [14]; at 33.0 µM 96% | [14]; at 100.0 µM 97% | [15]; [17] 92% | [15]; [18] 98% | [15]; at 50.0 µM 95.2% | [16]; at 1.2 µM 96% | [16]; at 3.7 µM 96% | [16]; at 11.0 µM 96% | [16]; at 33.0 µM 97% | [16]; at 100.0 µM 97%
inactive: [1]; at 1.2 µM 48% | [2]; at 1.2 µM 0% | [2]; at 3.7 µM 3% | [2]; at 11.0 µM 18% | [3]; at 1.2 µM 6% | [3]; at 3.7 µM 26% | [3]; at 11.0 µM 66% | [4]; at 1.2 µM 0% | [4]; at 3.7 µM 6% | [4]; at 11.0 µM 24% | [5]; at 1.2 µM 24% | [5]; at 3.7 µM 57% | [6]; at 1.2 µM 13% | [6]; at 3.7 µM 69% | [6]; [17] 68% | [7]; at 1.2 µM 50% | [9]; at 1.2 µM -3% | [9]; at 3.7 µM 2% | [9]; at 11.0 µM 42% | [11]; at 1.2 µM -14% | [11]; at 3.7 µM -8% | [11]; [17] -2% | [11]; at 11.0 µM 33% | [11]; at 50.0 µM 11.9% | [12]; at 1.2 µM 1% | [12]; at 3.7 µM 5% | [12]; at 11.0 µM 24% | [13]; at 1.2 µM 3% | [13]; at 3.7 µM 10% | [13]; at 11.0 µM 37% | [14]; at 1.2 µM 64%
